Compound activity from PubChem BioAssay.
Shown are actives, neighbours in structure and some others; about 9.4% of the full set was active somewhere.
ELG1 DNA repair: qHTS screen for small molecules that inhibit ELG1-dependent DNA repair in human embryonic kidney (HEK293T) cells expressing luciferase-tagged ELG1; HEK293T ELG1-luciferase reporter, luminescence, 16 h; DNA damage induced by 5-fluorouridine; Potency, µM (titrated, usually from 46.1 µM), for the others: at the highest dose activity change, negative = inhibition, usual class: inhibitors; 2.3% of 330,000 active; also: % is scaled to controls: 0 for no effect and ±100 for the full control effect; nearly all actives have a fitted effect of over 55% in size
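Cells (2,000 per well) received 5-fluorouridine plus test compound or DMSO and were incubated 16 hr at 37 °C, 5% CO2. Luciferase activity was read by luminescence 30 min after ONE-Glo addition; signal suppression marked inhibition of damage-induced ELG1 function.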
NPC1 promoter act: qHTS Assay for NPC1 Promoter Activators; 2.4% of 320,000 active; Potency, µM (series often up to 9.22 µM), for the others: at the top dose activation, hits mostly activators; Huh7 NPC1 promoter luciferase reporter, 24 h; AID 485313, 2010; also: % of control where 0% means no effect; nearly all actives have a fitted effect of over 60% in size
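In 1536-well qHTS, Huh7 cells harboring an NPC1 promoter–luciferase construct received compound for 24 h; activation was quantified by luminescence following luciferase reagent addition.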
Rab9 promoter act: qHTS Assay for Rab9 Promoter Activators | Huh7 Rab9 promoter-luciferase reporter, luminescence, 24 h | Potency, µM (doses to about 9.22 µM), without a hit: at the top dose activation, negative = inhibition, hits mostly activators | AID 485297, 2010 | 2.8% of 320,000 active; also: % of control where 0% means no effect; nearly all actives have a fitted effect of over 60% in size
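Steps: seed 1500 Huh7 Rab9-luc cells per well, rest 2 h at 37 °C; add compound in DMSO; incubate 24 h; add luciferase reagent, 10 min ambient; read luminescence.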
ELG1 genotoxic: qHTS screen for small molecules that induce genotoxicity in human embryonic kidney (HEK293T) cells expressing luciferase-tagged ELG1 | AID 504466, 2011 | HEK293T ELG1-luciferase reporter, luminescence, 16 h | Potency, µM (highest dose often 46 µM), for the others: top-dose activity change, positive = activation, hits mostly activators | 1.3% of 330,000 active; also: % of control where 0% means no effect; nearly all actives have a fitted effect of over 60% in size
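After overnight (16 hr) compound treatment at 37 °C, ELG1-luciferase HEK293T cells were lysed with ONE-Glo; luminescence quantified 30 min later at room temperature.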
FLuc counter: qHTS profiling assay for firefly luciferase inhibitor/activator using purifed enzyme and Km concentrations of substrates (counterscreen for miR-21 project); Luciferin 4-monooxygenase (Photinus pyralis), P08659; purified FLuc, Km substrates, luminescence inhibition; Potency, µM (top dose mostly 57.5 µM), for the others: at the highest dose activity change, negative = inhibition, usual class: inhibitors; 6.9% of 360,000 active; AID 588342, 2011;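 also: plate controls were vehicle for no effect and reference inhibitor for full effect; nearly all actives have a fitted effect of over 55% in size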
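Purified P. pyralis luciferase, 10 nM final, with Km-level 10 uM D-luciferin and 10 uM ATP in 50 mM Tris acetate pH 7.5, 10 mM Mg acetate, 0.01% Tween-20, 0.05% BSA; 6-point qHTS titration about 60 µM downward; luminescence read.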
SMN2 splice enh: qHTS Assay for Enhancers of SMN2 Splice Variant Expression; HEK293 SMN2-luciferase splicing reporter, luminescence, 30-36 h; Potency, µM (doses to about 46.1 µM), for the others: top-dose activity change, positive = activation, actives largely listed as activators; 2.8% of 210,000 active; also: % of control where 0% means no effect; nearly all actives have a fitted effect of over 55% in size
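qHTS luciferase splicing reporter: luminescence rises when SMN2 exon 7 is included in transfected HEK293 cells. Compound exposure lasted 30-36 h at 37C, with 4.5 mM final sodium butyrate as control, followed by a ONE-Glo read.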
ELG1 FLuc counter: qHTS screen for small molecules that inhibit ELG1-dependent DNA repair: Hit Confirmation in Cell-Based Luciferin Assay | cell-free firefly luciferase luminescence counter-screen, ViewLux | Potency, µM (series often up to 46.1 µM), without a hit: at the top dose activity change, negative = inhibition, actives largely listed as inhibitors | shares compounds with ELG1 DNA repair | 3% of 350 active; also: % is scaled to controls: 0 for no effect and ±100 for the full control effect
ELG1-Luc inh: HTS assay for small molecules that inhibit ELG1-dependent DNA repair in human embryonic kidney (HEK293T) cells expressing luciferase-tagged ELG1: Hit Confirmation. shares compounds with ELG1 DNA repair. 68% of 670 active. Potency, µM (series often up to 46.1 µM), inactives show at the highest dose activity change, negative = inhibition, most hits filed as inhibitors. HEK293T ELG1-luciferase levels, luminescence; cells co-treated with 5-fluorouridine; also: % is scaled to controls: 0 for no effect and ±100 for the full control effect; nearly all actives have a fitted effect of over 55% in size
Target sequence (Q96QE3 whole entry, looked up): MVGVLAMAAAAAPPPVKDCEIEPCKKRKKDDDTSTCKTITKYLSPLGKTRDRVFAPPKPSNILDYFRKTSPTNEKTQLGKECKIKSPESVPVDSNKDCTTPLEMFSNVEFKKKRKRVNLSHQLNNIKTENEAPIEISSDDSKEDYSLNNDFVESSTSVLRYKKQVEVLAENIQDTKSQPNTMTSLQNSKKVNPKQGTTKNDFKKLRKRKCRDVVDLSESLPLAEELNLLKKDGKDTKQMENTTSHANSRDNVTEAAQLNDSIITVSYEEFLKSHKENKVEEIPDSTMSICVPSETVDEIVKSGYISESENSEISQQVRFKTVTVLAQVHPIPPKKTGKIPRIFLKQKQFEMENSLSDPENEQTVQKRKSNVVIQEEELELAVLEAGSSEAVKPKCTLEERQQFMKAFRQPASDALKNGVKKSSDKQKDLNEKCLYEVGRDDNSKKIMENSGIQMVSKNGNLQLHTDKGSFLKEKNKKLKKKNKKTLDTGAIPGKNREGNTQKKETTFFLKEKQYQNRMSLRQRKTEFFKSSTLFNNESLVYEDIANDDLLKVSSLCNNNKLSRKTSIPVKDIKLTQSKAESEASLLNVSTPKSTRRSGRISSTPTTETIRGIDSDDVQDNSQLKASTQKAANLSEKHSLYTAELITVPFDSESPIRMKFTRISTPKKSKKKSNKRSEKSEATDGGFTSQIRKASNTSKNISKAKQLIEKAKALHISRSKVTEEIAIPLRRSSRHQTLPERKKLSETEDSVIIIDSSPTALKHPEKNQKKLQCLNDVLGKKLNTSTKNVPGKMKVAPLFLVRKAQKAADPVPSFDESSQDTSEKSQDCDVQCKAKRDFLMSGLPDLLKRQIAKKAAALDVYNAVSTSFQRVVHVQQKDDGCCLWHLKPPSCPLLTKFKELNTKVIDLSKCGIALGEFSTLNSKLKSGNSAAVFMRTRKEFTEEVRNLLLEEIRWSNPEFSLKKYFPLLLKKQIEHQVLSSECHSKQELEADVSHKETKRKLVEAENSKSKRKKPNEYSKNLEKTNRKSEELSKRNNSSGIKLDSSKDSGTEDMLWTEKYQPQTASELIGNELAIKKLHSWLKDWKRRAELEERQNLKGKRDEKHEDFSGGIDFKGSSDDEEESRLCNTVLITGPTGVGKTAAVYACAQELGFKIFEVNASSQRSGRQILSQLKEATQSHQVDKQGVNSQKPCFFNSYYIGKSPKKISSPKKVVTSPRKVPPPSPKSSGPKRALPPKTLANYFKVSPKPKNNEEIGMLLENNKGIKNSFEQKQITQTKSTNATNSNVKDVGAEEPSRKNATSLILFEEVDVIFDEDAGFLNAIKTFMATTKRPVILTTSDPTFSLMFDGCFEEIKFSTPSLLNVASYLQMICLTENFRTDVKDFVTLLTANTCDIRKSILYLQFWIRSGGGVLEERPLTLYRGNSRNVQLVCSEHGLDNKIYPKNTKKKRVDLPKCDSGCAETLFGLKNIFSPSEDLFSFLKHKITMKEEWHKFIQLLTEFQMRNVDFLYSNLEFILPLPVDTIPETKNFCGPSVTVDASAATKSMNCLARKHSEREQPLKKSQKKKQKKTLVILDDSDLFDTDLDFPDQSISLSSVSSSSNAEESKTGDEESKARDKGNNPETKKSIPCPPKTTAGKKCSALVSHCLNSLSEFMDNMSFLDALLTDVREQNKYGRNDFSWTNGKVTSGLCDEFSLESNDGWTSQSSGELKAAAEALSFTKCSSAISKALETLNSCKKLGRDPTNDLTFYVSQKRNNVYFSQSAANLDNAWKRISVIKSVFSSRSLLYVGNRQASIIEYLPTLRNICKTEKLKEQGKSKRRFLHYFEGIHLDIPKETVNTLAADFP
ELG1-Luc MMS: MMS-stimulated human ELG1 repair inhibition, confirmed | 53% of 670 active | HEK293T luciferase-tagged ELG1 level, MMS stimulated | shares compounds with ELG1 DNA repair | Potency, µM (highest dose often 46.1 µM), without a hit: at the highest dose activity change, negative = inhibition, actives largely listed as inhibitors; also: % is scaled to controls: 0 for no effect and ±100 for the full control effect; nearly all actives have a fitted effect of over 60% in size
ELG1 5FU viab: qHTS screen for small molecules that inhibit ELG1-dependent DNA repair: Hit Confirmation with 5FU Viability | cell viability with 5-FU, ELG1-dependent repair | 670 tested, under 10 active | shares compounds with ELG1 DNA repair | Potency, µM (series often up to 46.1 µM), inactives show at the top dose activity change, negative = viability loss, actives largely listed as cytotoxic;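 also: ELG1-luc HEK293T cells cotreated with 5-fluorouridine at 10 µM final; viability measured 16 h after compound addition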
ELG1 MMS viab: qHTS screen for small molecules that inhibit ELG1-dependent DNA repair: Hit Confirmation with MMS Viability | 33% of 670 active | Cell viability with MMS, ELG1-dependent DNA repair | Potency, µM (titrated, usually from 46.1 µM), without a hit: top-dose activity change, negative = viability loss, usual class: cytotoxic | AID 624251, 2012 | shares compounds with ELG1 DNA repair;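 also: ELG1-luc HEK293T cells co-treated with 10 µM MMS; viability read 16 h after compound addition; % is scaled to controls: 0 for no effect and ±100 for the full control effect; nearly all actives have a fitted effect of over 60% in size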
ELG1 unstim viab: qHTS screen for small molecules that inhibit ELG1-dependent DNA repair: Hit Confirmation with Unstimulated Viability Assay; shares compounds with ELG1 DNA repair; cell viability counter-screen, unstimulated, luminescence; Potency, µM (highest dose often 45.9 µM), for inactives: at the highest dose activity change, negative = loss of viability, usual class: cytotoxic; 8% of 900 active; AID 624252, 2012;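 also: compound exposure lasted 16 hours before reading; % is scaled to controls: 0 for no effect and ±100 for the full control effect; nearly all actives have a fitted effect of over 55% in size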
FLuc biochem: qHTS screen for small molecules that inhibit ELG1-dependent DNA repair: Hit Confirmation in Biochemical Luciferin Assay | shares compounds with ELG1 DNA repair | purified firefly luciferase, luminescence counter-screen | Potency, µM (highest dose often 57.5 µM), without a hit: at the highest dose activity, negative = inhibition, hits mostly inhibitors | 10% of 350 active; also: % is scaled to controls: 0 for no effect and ±100 for the full control effect
* hit, by the source's call; ? = inconclusive; . = no result shown; ! = not confirmed by another sample; [ ] = another dose, or the depositor's remark. Calls follow the shape of the dose curve; as a rule, active = well fitted curve in the direction sought with a large enough effect; inconclusive = small, poorly fitted or top-dose-only effect, or another doubt; inactive = no such curve, though single readings can be large; an effect the other way counts as inactive or inconclusive. Potency is read from the fitted curve at half-maximal effect.

SMILES	ELG1 DNA repair	NPC1 promoter act	Rab9 promoter act	ELG1 genotoxic	FLuc counter	SMN2 splice enh	ELG1-Luc inh	ELG1-Luc MMS	ELG1 5FU viab	ELG1 MMS viab	ELG1 unstim viab	others
COc1ccc(C2CC(c3c(O)cc(C)oc3=O)=NCCS2)c(OC)c1 (centres undefined)	?	?	-7%	10µM*	11µM*	?	.	.	.	.	-15%
O=c1c2ccccc2oc2c1ccc1ccccc12	?	.	.	?	.	.	.	.	.	.	-1%
C(=C\c1c[nH]c2ccccc12)/c1ccc2ccccc2n1	.	.	.	.	.	.	.	.	.	.	?	ELG1 FLuc counter=-39%;FLuc biochem=0.12µM*
COc1ccc(S(=O)(=O)N(CC(=O)Nc2ccccc2Br)Cc2ccccc2)cc1	.	.	.	.	0%	-12%	.	.	.	.	.
O=C(Cn1nc(Cc2cccnc2)c2ccccc2c1=O)Nc1ccc(F)c(Cl)c1	.	.	.	.	-4%	-12%	.	.	.	.	.
CC(=O)Nc1ccc(S(=O)(=O)Nc2cccc(-c3nc4ccccc4o3)c2)cc1	?	-3%	-6%	-7%	-16%	-26%	.	.	.	.	.
COCCn1c(C(C)C)nc2oc3ccccc3c(=O)c2c1=O	1.4µM*	2%	2%	0%	0%	6%	5%	11%	10%	8%	12%
CCOC(=O)N1CCN(C(=O)c2cc(COc3ccc4ncccc4c3)on2)CC1	9.2µM*	-22%	-37%	-13%	-7%	.	20µM*	5.6µM*	0%	4.5µM*	14µM*	ELG1 FLuc counter=-5%;FLuc biochem=-3%
O=c1[nH]c(=O)n([C@@H]2C[C@H](O)[C@H](CO)O2)cc1C(F)(F)F	.	.	.	.	.	-11%[20.6 µM]	?	-3%[23.5 µM]	-3%[23.5 µM]	?	8%[15.7 µM]	ELG1 FLuc counter=-9%[28.2 µM];FLuc biochem=5%[35.2 µM]
Cc1cc2ccccc2n1CCNC(=O)C1CCCC1	-1%	-3%	1%	1%	2%	-8%	.	.	.	.	.
CCN(CC)C(=O)c1ccc2c3c(cccc13)C(=O)N(CCc1ccc(OC)c(OC)c1)C2=O	4.6µM*	7%	-1%	-13%	1%	.	11µM*	10µM*	?	22µM*	25µM*
Cc1cccc(N2CCN(C(=O)CN3C(=O)COc4ccc(S(=O)(=O)N5CCC(C)CC5)cc43)CC2C)c1 (centres undefined)	.	.	.	.	-4%	-3%	.	.	.	.	.
O=C(NC(=S)Nc1cc(C(F)(F)F)ccc1Cl)c1ccccc1	1%	1%	0%	1%	-1%	-13%	.	.	.	.	.
C[C@H]1CN([C@@H](C)CO)C(=O)c2cccc(NC(=O)Nc3ccc(C(F)(F)F)cc3)c2O[C@@H]1CN(C)Cc1ccc(Cl)c(Cl)c1	4.6µM*	.	.	-11%	.	.	14µM*	14µM*	?	25µM*	13µM*
CC(C)NC(=O)CCC(=O)N1Cc2ccccc2Oc2ncccc21	.	.	.	.	2%	.	.	.	.	.	.
COc1ccc(C(CC(=O)Nc2cccc(C)c2C)N2Cc3ccccc3C2=O)cc1 (centres undefined)	.	.	.	.	-16%	.	.	.	.	.	.
C[C@H](CO)N1C[C@H](C)[C@@H](CN(C)C(=O)Nc2ccc(C(F)(F)F)cc2)Oc2c(NC(=O)Nc3ccccc3)cccc2C1=O	0.52µM*	.	.	-7%	.	.	6.3µM*	-13%	?	-7%	?	ELG1 FLuc counter=-11%;FLuc biochem=?
CCOC(=O)C1CCN(c2cc3c(cc2NC(=O)c2ccccc2Br)n(C)c(=O)n3C)CC1	9.2µM*	2%	-4%	-8%	2%	.	7.9µM*	?	?	7%	-1%	ELG1 FLuc counter=0%;FLuc biochem=0%
COc1ccccc1CCNC(=O)c1ccc(-c2nc(CSc3ccc(C)cc3)c(C)o2)cc1	.	.	.	.	-12%	.	.	.	.	.	.
Cc1ccc(-c2noc(CNC(=O)c3ccc(Br)o3)n2)cc1	.	.	.	.	0%	-19%	.	.	.	.	.
CCOc1ccccc1/C=C/c1onc(C)c1S(=O)(=O)N1CCC(C(=O)N2CCCCCC2)CC1	2.9µM*	0%	-12%	-9%	2%	.	4µM*	?	?	-6%	-16%
O=c1c(-c2ccc(F)cc2)coc2c3c(ccc12)OCCO3	?	3.5µM*	1.3µM*	2.6µM*	?	?	.	.	.	.	?	ELG1 FLuc counter=123%;FLuc biochem=?
O=C(O)c1c(-c2ccccc2)oc2ccc(O)cc12	-6%	-3%	-1%	-3%	-2%	.	.	.	.	.	.
Cc1cc(C)c2[nH]c(=O)c(C(c3nnnn3C(C)(C)C)N3CCN(C(=O)c4ccco4)CC3)cc2c1 (centres undefined)	?	-13%	-11%	1%	-5%	-7%	.	.	.	.	.
O=C1/C(=C/c2ccc(O)c(O)c2)Oc2ccccc21	.	.	.	.	.	.	.	.	.	.	-12%
